In the library only some 32% were active in any assay of this set; here they are far more common.
CYP2C9 inh – inhibitors of human CYP2C9. CYP2C9 Supersomes, luciferin-H conversion, luminescence. inhibition, % at 5 µM. actives 20% (n = 96,000). AID 777;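 active = blocking of liver enzyme CYP2C9 beyond about 50% at 5 µM, limit read from the data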
Target sequence (P11712 whole entry, looked up): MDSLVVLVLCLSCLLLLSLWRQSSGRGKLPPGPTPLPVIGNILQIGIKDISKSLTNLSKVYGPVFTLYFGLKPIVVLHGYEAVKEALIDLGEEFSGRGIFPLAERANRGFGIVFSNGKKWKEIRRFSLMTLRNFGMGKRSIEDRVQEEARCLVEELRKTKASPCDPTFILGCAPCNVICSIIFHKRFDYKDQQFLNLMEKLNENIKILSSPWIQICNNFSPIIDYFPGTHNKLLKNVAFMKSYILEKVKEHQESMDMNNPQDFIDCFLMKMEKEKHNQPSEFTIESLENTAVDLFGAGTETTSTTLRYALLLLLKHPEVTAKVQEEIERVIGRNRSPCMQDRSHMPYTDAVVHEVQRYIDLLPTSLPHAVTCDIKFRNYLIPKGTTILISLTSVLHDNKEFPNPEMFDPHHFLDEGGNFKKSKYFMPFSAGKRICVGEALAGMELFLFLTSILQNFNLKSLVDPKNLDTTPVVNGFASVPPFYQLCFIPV
PostGolgi ctrl – inhibits growth of the yeast control strain; efflux-deficient yeast background strain, growth absorbance A615, 16 h; inhibition, % at 10 µM; actives 5% (n = 98,000)
CYP2C19 activ – increases human CYP2C19 enzyme activity | P33261 | recombinant CYP2C19, luciferin-H EGE luminescence; active compounds read high; 0 = fully inhibited enzyme, 1 = untreated enzyme | activation factor at 5 µM | 96,000 tested, under 10 active;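 active = activation factor of at least 2 at 5 µM in the primary screen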
CYP2C19 inhib – human CYP2C19 inhibition | P33261 | CYP2C19 Supersomes, luciferin-H EGE luminescence, 30 min | inhibition, % at 5 µM | actives 21% (n = 96,000);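 active = CYP2C19 inhibition above a set limit at 5 µM in the primary screen, cut at about 50% in these data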
CYP2C9 activ – increases human cytochrome P450 2C9 activity; P11712; recombinant CYP2C9, luciferin-H conversion, luminescence; active compounds read high; factor 1 = untreated enzyme, 0 = blocked; activation factor at 5 µM; actives 1.4% (n = 96,000);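 active = activation factor of 2 or more for CYP2C9 at a 5 µM dose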
PostGolgi yeast – growth inhibition of a yeast mutant, post-Golgi transport screen. actives 0.9% (n = 98,000). post-Golgi transport phenotypic cell assay. inhibition, % at 10 µM. AID 739;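 note: yeast cells grown in 1536-well plates; yeast grown about 18 h at 30C before absorbance read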
Large screens that a line does not name were inactive. Cut-off read from the data, not from the text of the source, unless noted: active = inhibition above about 30%; inactive = the rest.

COC(=O)c1cc(OC)c(OC)cc1NC(=O)CCCCCN1C(=O)CCC1=O	CYP2C19 inhib 62.1
Cc1cccc(S(=O)(=O)c2c(N)n(Cc3ccco3)c3nc4ccccc4nc23)c1	CYP2C9 inh 96, CYP2C19 inhib 91
CCCC1C2CN(C(C)C)CC=C2C(C#N)=C(N)C1(C#N)C#N (configuration not stated)	none
COc1ccc(S(=O)(=O)N(C)CC(=O)NCc2cccnc2)cc1Cl	CYP2C19 inhib 53.9
O=c1[nH]cnc2scc(-c3cccs3)c12	none (no result: CYP2C9 inh, CYP2C19 activ, CYP2C19 inhib, CYP2C9 activ)
N/C(Cc1ccc(Cl)c(Cl)c1)=N\OC(=O)c1cccs1	CYP2C9 inh 63, PostGolgi ctrl 79
CCOc1ccc2nc(SCC(=O)Nc3cc4c(cc3C(C)=O)OCO4)[nH]c2c1	CYP2C9 inh 72, CYP2C19 inhib 61
COc1cc(C2NC(=O)NC(C)=C2C(=O)OCc2ccccc2)ccc1O (configuration not stated)	none (no result: PostGolgi ctrl, PostGolgi yeast)
CCOC(=O)c1cccc(N2C(=O)c3ccccc3S2(=O)=O)c1	CYP2C9 inh 68, CYP2C19 inhib 56
COc1ccc(-c2nc3ccccc3c(=O)o2)cc1OC	none
Cc1ccc2c(CC(=O)NC3=NCCS3)coc2c1	PostGolgi ctrl 33.4
C=CCn1c(-c2ccccc2)ccc(C#N)c1=O	none
CCCCCNc1nc(N2CCCC2)c2c(c1C#N)CCN(C)C2	none
Cc1c(C(=O)OC(C)C)sc(NC(=O)C2CCCO2)c1C(=O)OC(C)C (configuration not stated)	CYP2C9 inh 76, CYP2C19 inhib 69
CCOC(=O)c1sc(NC(=O)CSc2nnnn2-c2ccc(C)c(C)c2)nc1C	none
O=C(CSc1nnc(-c2cnccn2)n1Cc1ccco1)Nc1ccc(Br)cc1	CYP2C9 inh 59
Cc1ccc(N2CC(C(=O)Nc3nnc(C(C)C)s3)CC2=O)cc1 (configuration not stated)	CYP2C9 inh 58.3
O=C(O)c1ccccc1-c1ccccc1C(=O)NCc1ccco1	none
O=C(CC(=O)c1cc(Cl)ccc1O)c1ccccc1	PostGolgi ctrl 42, PostGolgi yeast 90
O=C(NCC(=O)N(c1ccccc1)C(C(=O)NC1CCCCC1)c1ccncc1)c1ccco1 (configuration not stated)	none
Oc1ccccc1Cn1c(-c2ccccc2O)nc2ccccc21	CYP2C9 inh 66.4, CYP2C19 inhib 59.6
Cc1ccc(N(C)C(=O)N2CCN(S(=O)(=O)c3ccc(C)c(C)c3)CC2)cc1	CYP2C9 inh 77.7, PostGolgi ctrl 34.8, CYP2C19 inhib 98.2
CCOc1ccc(NC(=O)CN(C)S(=O)(=O)c2cccs2)cc1	none
CCC(CC)n1[nH]c(=O)c2c(C)cc(C)nc21	none
Cc1ccc(S(=O)(=O)N(CC(=O)N2CCN(c3ccc(F)cc3)CC2)C2CCCCC2)cc1	CYP2C9 inh 51.5
O=C(C1CCCO1)N1CCN(Cc2c(O)ccc3ccccc23)CC1 (configuration not stated)	none
Cn1c(C(N)=O)cnc1Sc1ncc(C(F)(F)F)cc1Cl	none
CCN(CC)C(=O)C1CCN(Cc2ccc(Br)cc2)CC1	PostGolgi yeast 60.9
O=C1CCCN1c1cc(Cl)ccc1Cl	none
O=C(COc1ccccc1)Nc1cccc2c1CCCC2	CYP2C9 activ 2.1
Cc1cc(C)n2nc(C(=O)OCCOc3ccc(F)cc3)nc2n1	none
OCCN1CCN(c2ncnc3c2sc2nc(N4CCOCC4)c4c(c23)CCC4)CC1	CYP2C9 inh 79, CYP2C19 inhib 84
Cc1csc(NC(=O)C(NS(=O)(=O)c2ccc(Br)s2)c2ccccc2)n1 (configuration not stated)	none
Cc1cc(C(=O)Nc2ccc3c(c2)OCCO3)c(C)o1	none
COC(=O)c1ccc(C(=O)Nc2ccc3nc(-c4cccnc4)[nH]c3c2)cc1	CYP2C9 inh 67
CC1(c2ccccc2)NC(=O)N(CC(=O)NC(=O)NCc2ccco2)C1=O (configuration not stated)	none
CCC(=O)NCCc1cc2cc(C)c(C)cc2[nH]c1=O	none
CCOC(=O)C1=C(c2ccccc2)NC(SC)=C(C#N)C1c1ccco1 (configuration not stated)	CYP2C9 inh 78
COC(=O)c1ccc(Cn2cnc3ccccc3c2=O)cc1	CYP2C19 inhib 66.9
NC(=O)CSc1nc(-c2ccccc2Cl)ns1	none
CC(=O)c1cccc(NC(=O)CN2C(=O)NC3(CCCCCCC3)C2=O)c1	none
COc1ccc(S(=O)(=O)N(C)CC(=O)NC2CC2)cc1	CYP2C9 activ 2.5
N/C(Cc1cccs1)=N\OC(=O)COc1ccccc1Cl	none
CCOc1ccccc1NC(=O)CSc1nc2cccnc2n1C	CYP2C19 inhib 65.7
Cc1ccc(Cc2c(C)nc3nc(SCC(=O)NCc4ccco4)nn3c2C)cc1	CYP2C9 inh 56
CCN(CC(=O)N1CCN(C)CC1)S(=O)(=O)c1ccc(Cl)cc1	none
Cc1cccc(NC(=O)CSc2nnc(Cn3nnc(-c4ccccc4)n3)n2-c2ccccc2)c1	none
Cc1ccc(-c2nc(NC(=O)c3nn(C)cc3[N+](=O)[O-])sc2C)cc1C	CYP2C9 inh 53.6
Cc1ccc(C(=O)Nc2ccccc2N2CCN(C(=O)C(C)C)CC2)cc1	none
Cc1cc2c3nonc3ccc2n1-c1ccccc1	PostGolgi ctrl 34.6
CCSc1nc2ccccc2n1C(=O)/C=C\c1ccc(OC)c(OC)c1	none
COc1ccc(CCNC(=S)Nc2cc(C)cc(C)c2)cc1	CYP2C19 inhib 62
COc1cccc(C(=O)CSc2nnnn2C)c1	CYP2C19 inhib 72
CC(=O)c1cccc(NC(=O)C2C3C=CC(C4CC34)C2C(=O)O)c1 (configuration not stated)	none
CCn1c(SCC(=O)c2ccc(Cl)cc2)nnc1-c1ccoc1C	CYP2C19 inhib 66
COc1ccc(C(C)=O)cc1COC(=O)c1cnc(C)cn1	none
COc1cccc(-n2cnc3scc(-c4cccs4)c3c2=O)c1	CYP2C9 inh 79
CCCN(CCC)CCNC(=O)C(NS(=O)(=O)c1ccc2c(c1)CCC(=O)N2)c1ccccc1 (configuration not stated)	PostGolgi ctrl 31
COc1ccc(NC(=O)CSC2CC(=O)N(c3ccc4c(c3)OCCO4)C2=O)cc1 (configuration not stated)	none
CN(C)c1ccc(CN(C(=O)COc2ccccc2)C2CCS(=O)(=O)C2)cc1 (configuration not stated)	none
